Data taken from PubChem BioAssay AID2685 (National Center for Advancing Translational Sciences (NCATS), 2010).
About 2,100 (0.66%) of roughly 320,000 compounds were called active. Roughly 53% stayed inconclusive and do not appear here. Calls come from the whole dose curve; as a rule, active = well fitted inhibition curve with a large enough effect in the signal ratio, with a control signal flat (not every such curve was filed as active); inconclusive = small, poorly fitted or top-dose-only effect, or effect the other way, or a change in a side signal; inactive = flat fitted curve, though single readings scatter; the % refers to the signal ratio. The list comes from a sample in which actives are over-represented; it also holds similar structures and randomly drawn compounds.

Assay: qHTS Assay for Lipid Storage Modulators in Drosophila S3 Cells;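 for cell number change: cells counted by Cell Tracker Red CMTPX staining in the red channel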; for lipid storage change, negative = inhibition: % is set by controls: 0 for no effect and ±100 for the full control effect
Conditions: BODIPY lipid droplet fluorescence, 18-24 h, cells fed with added oleic acid; cell number change: measured here: cell count max response; series mostly up to 46.1 µM; lipid storage change, negative = inhibition: at the top concentration
Method in brief: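 Laser-scanning cytometry quantifies lipid droplet accumulation (500–530 nm total intensity; droplet/cell object ratio) in oleic acid-fed (400 uM added) Drosophila S3 cells treated with a concentration series. 20 uM Triacsin C defined 100% inhibition.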
Potency is the fitted concentration of half-maximal effect.

Row | SMILES | lipid storage change, negative = inhibition | cell number change [%] | Potency | outcome
1 | CCOc1ccc(S(=O)(=O)N2CCCC(C(=O)NCc3ccncc3)C2)cc1Cl (stereo unspecified) |  | 25.2 | 1.03 µM (active) | 
2 | CC(Sc1nccn1C)C(=O)Nc1ccccc1 (stereo unspecified) | 7.52% (inactive) | -8.41 |  | 
3 | NC(=NCCc1ccccc1)NS(=O)(=O)c1ccccc1 | 5.72% (inactive) | 16.5 |  | 
4 | COc1cccc(C2=NOC(C(=O)N3CCN(Cc4ccccc4)CC3)C2)c1OC (stereo unspecified) | 10% (inactive) | -0.697 |  | 
5 | Nc1ccc(S(=O)(=O)c2ccc(N)c(N)c2)cc1 | 1.95% (inactive) | 15.7 |  | 
6 | CCCn1c(C)cc(C(=O)COc2ccc(C)nc2[N+](=O)[O-])c1C | 5.96% (inactive) | 5.33 |  | 
7 | CC(=O)c1c2c3c(cccc3n(C)c1=O)C(=O)c1ccccc1-2 |  | -3.04 |  | inactive
8 | O=C(c1ccc(=O)[nH]c1)N1CCN(S(=O)(=O)c2ccc3ccccc3c2)CC1 | 19.4% (inactive) | -9.74 |  | 
9 | CN(C)c1ccc(C=NCCC2(O)CCOC(C)(C)C2)cc1 (stereo unspecified) |  | 2.42 |  | inactive
10 | COc1ccc(NC(=O)c2cc(Cl)ccc2Cl)c([N+](=O)[O-])c1 | 18.3% (inactive) | -6.66 |  | 
11 | Cc1cccc2cc(COC(=O)C3CCCCC3)c(=O)[nH]c12 | 22.2% (inactive) | 10.5 |  | 
12 | Cc1cc(O)cc2c1C(c1ccc(F)cc1)CC1(CC(C)(C)NC(=S)N1)O2 (stereo unspecified) | 15.9% (inactive) | 11.1 |  | 
13 | CCCNS(=O)(=O)c1cccc2cccnc12 | -0.974% [at 9.22 µM] (inactive) | 2.48 |  | 
14 | CCN(C(=O)COC(=O)c1cnc(C)cn1)C1CCCCC1 | 13.1% (inactive) | 18.1 |  | 
15 | CC1CCCN(CCC(=O)c2ccc(Br)cc2)C1 (stereo unspecified) | 4.51% (inactive) | -9.39 |  | 
16 | CSS(=O)(=O)c1cccc2cccnc12 |  | -61.8 | 2.59 µM (active) | 
17 | CC(=O)c1ccc(OCC(=O)Nc2ccccc2N2CCCC2)cc1 | -11.1% (inactive) | -18 |  | 
18 | CN1CCN(S(=O)(=O)c2cccc(C(=O)Nc3cc(C(F)(F)F)ccc3N3CCCC3)c2)CC1 | 15.5% (inactive) | 1.88 |  | 
19 | CSc1ccc(-c2nc(CSCC(=O)NCCCN3CCOCC3)c(C)o2)cc1 | 3.48% (inactive) | -0.666 |  | 
20 | CCCCCCCn1c(=N)n(CC(O)c2ccco2)c2ccccc21 (stereo unspecified) | -19.3% (inactive) | -4.47 |  | 
21 | CCCNc1c(NS(=O)(=O)c2ccc(NC(=O)CC)cc2)c(=O)oc2ccccc12 |  | -23.3 |  | inactive
22 | COCCn1c(=O)[nH]c2cc(C(=O)NCCN3CCN(c4ccccc4F)CC3)ccc2c1=O | -1.14% (inactive) | -8.35 |  | 
23 | COc1ccc(N2CCN(C(=O)c3ccc(CNS(=O)(=O)c4cc(C)ccc4C)cc3)CC2)cc1 |  | -25.1 | 7.31 µM (active) | 
24 | COc1cccc2cc(C(=O)Oc3ccccc3)c(=O)oc12 | -22.4% (inactive) | -11.3 |  | 

Row | SMILES | lipid storage change, negative = inhibition | cell number change [%] | Potency | outcome
25 | COc1ccc(CN(CC(=O)NCc2ccccc2)C(=O)c2csnn2)cc1 | 12.1% (inactive) | 1.68 |  | 
26 | CN(C(=O)/C=C/c1ccc([N+](=O)[O-])s1)c1ccccc1 | -2.6% (inactive) | 5.5 |  | 
27 | CC(=O)Nc1ccc2nc(NS(=O)(=O)c3ccc(C)cc3)sc2c1 | 14.3% (inactive) | 2.04 |  | 
28 | O=C(Nc1ccc2ccccc2c1)c1ccc(Cl)cc1 |  | -18.8 | 1.3 µM (active) | 
29 | COc1cc(C(=O)N2CCN(C(=O)C3CC3)CC2)cc(OC)c1OC |  | 0.295 | 14.6 µM (active) | 
30 | c1cncc(CNc2ncnc3sccc23)c1 | -0.833% (inactive) | -4.09 |  | 
31 | CCOc1ccccc1OCCCC(=O)N1CCN(S(=O)(=O)c2ccc(C)cc2)CC1 | 11.4% (inactive) | -13.5 |  | 
32 | Cc1cc(Cl)c(Cl)cc1S(=O)(=O)NCCCn1ccnc1 |  | -5.8 | 6.51 µM (active) | 
33 | O=C1/C(=C\c2ccco2)CCC/C1=C\c1ccco1 |  | -21.3 | 20.6 µM (active) | 
34 | CN1C(C(=O)Nc2ccc(F)cc2F)=CC(c2cccs2)=NS1(=O)=O | -7.04% (inactive) | -0.288 |  | 
35 | O=C(Nc1ccc(O)cc1)N1CCOCC1 |  | 20 |  | inactive
36 | c1ccc2c(N3CCCCC3)nnc(N3CCCCC3)c2c1 |  | 9 | 23.1 µM (active) | 
37 | Cc1ccc(-c2cccc(C3CC=CC4C3C(=O)N(Cc3ccccc3)C4c3ccc(C(F)(F)F)cc3)c2)cc1 (stereo unspecified) | 12.2% (inactive) | 0.818 |  | 
38 | Cc1ccc(Cn2nnnc2CN2CCC(O)(c3cccnc3)CC2)cc1 | 14.9% (inactive) | 1.82 |  | 
39 | COc1cc(CNC2CCCCCCC2)c(Br)cc1OCCO | -10.5% (inactive) | -14 |  | 
40 | Cc1cccc(OCCC(=O)OCC(=O)N2CCc3ccccc32)c1 |  | 16.2 |  | inactive
41 | Cn1ccs/c1=N\S(=O)(=O)c1ccc(F)cc1 |  |  |  | inactive
42 | O=C(COC(=O)c1nc(Cl)ccc1Cl)NC1CCCCCC1 |  |  |  | inactive
43 | O=C(NCc1ccccn1)C1CCN(S(=O)(=O)c2cnc[nH]2)CC1 | -1.49% (inactive) | -2.16 |  | 
44 | COc1cccc(OC)c1NC(=O)C1CCCN1C(=O)NCc1ccccc1 (stereo unspecified) |  | -20.9 | 29.1 µM (active) | 
45 | CC(C)(C)c1cc(C(=O)NNc2cc(C(F)(F)F)ccc2Cl)n(Cc2ccccc2)n1 |  | -27.1 | 25.9 µM (active) | 
46 | O=C(CSc1nnc2c(Cl)cc(Cl)cn12)N1CCN(S(=O)(=O)c2ccccc2)CC1 | 29.6% (inactive) | 0.68 |  | 
47 | O=C(/C=C/c1ccc([N+](=O)[O-])cc1)c1cccs1 | 7.23% (inactive) | 1.74 |  | 
48 | CCOC(=O)C1CCN(C(=O)c2ccc(N3CCCC3=O)cc2)CC1 | -4.81% (inactive) | 2.94 |  | 

Row | SMILES | lipid storage change, negative = inhibition | cell number change [%] | Potency | outcome
49 | CC(=C/c1ccccc1)/C=N/NC(=O)c1ccccn1 | 13.6% (inactive) | 10.8 |  | 
50 | CCc1cc(=O)oc2c(C)c(OCC(=O)N3CC[C@@]4(O)CCCC[C@H]4C3)ccc12 |  | 2.62 |  | inactive
51 | Cc1cccc(NC(=O)CCN2CCCCC2)c1 | 10.7% (inactive) | 8.73 |  | 
52 | CCOC(=O)c1c(NC(=O)CSc2nnc(C)c(=O)[nH]2)sc(C)c1-c1ccc(C)cc1 | -16.6% (inactive) | 18.2 |  | 
53 | O=C(CN1C(=O)C2CC=CCC2C1=O)NC1=NCCS1 (stereo unspecified) | -0.923% (inactive) | 4.96 |  | 
54 | C=CCn1c(=O)c(C(=O)Nc2ccccc2O)c(O)c2ccccc21 |  | 3.13 |  | inactive
55 | O=C(CSC1=NS(=O)(=O)c2cc(F)ccc2N1)Nc1ccccc1F |  |  |  | inactive [at 0.0737 µM]
56 | Nc1nonc1-n1nnc(C(=O)N/N=C/c2ccc(OCc3ccccc3)cc2)c1CN1CCCCC1 |  |  |  | inactive
57 | CCN1CCN(C(C)C(=O)Nc2c(C)n(C)n(-c3ccccc3)c2=O)CC1 (stereo unspecified) | 12.9% (inactive) | -2.1 |  | 
58 | CC(C)(C)N(Cc1ccccc1)C(=O)COC(=O)c1ccc(Br)o1 | 15.1% (inactive) | -7.45 |  | 
59 | Cc1ccccc1S(=O)Cc1ccc(C(=O)NCCCN2CCCCC2)o1 (stereo unspecified) |  | -18.3 | 4.11 µM (active) | 
60 | CCOc1ccc(S(=O)(=O)N/N=C(\C)C2CCCCC2)cc1 |  | -18.4 | 20.6 µM (active) | 
61 | O=C(CCN1c2ccccc2Sc2ccccc21)Oc1ccccc1 | 1.68% (inactive) | -0.775 |  | 
62 | COc1ccc(NC(=S)NC(=O)C2CCC2)cc1 | 15.8% (inactive) | -5.57 |  | 
63 | Cc1ccc(C(=O)Nc2ccccc2C(=O)NC(Cc2c[nH]c3ccccc23)C(=O)O)cc1 (stereo unspecified) | -2.03% (inactive) | 14.2 |  | 
64 | O=C(NCc1ccccc1)C(c1ccccc1)N(C(=O)c1csnn1)C1CC1 (stereo unspecified) | -16.2% (inactive) | 0.427 |  | 
65 | O=S(=O)(c1ccccc1)N1CCN(S(=O)(=O)c2ccc(F)cc2)CC1 | 28.1% (inactive) | -2.92 |  | 
66 | O=C(CSc1nnc(-c2ccco2)n1-c1ccccc1)N1CCOCC1 |  |  |  | inactive
67 | COCCNC(=O)C(OC(=O)c1cc2oc(C)cc2n1C)C(C)C (stereo unspecified) | -24.2% (inactive) | 9.13 |  | 
68 | O=C(C1CCN(S(=O)(=O)N2CCOCC2)CC1)N1CCN(Cc2ccc3c(c2)OCO3)CC1 | 11.7% (inactive) | -10.4 |  | 
69 | COc1ccc(OC[C@@H](O)CNC(=O)c2cccc3c2C(=O)c2ccc(Cl)cc2S3(=O)=O)cc1 | 6.63% (inactive) | 6.27 |  | 
70 | O=C(Nc1ccc(N2CCN(C(=O)c3ccco3)CC2)cc1)c1ccco1 | 0.808% (inactive) | 25.3 |  | 
71 | CNC(=O)/C(=C\c1cccc(Oc2ccccc2)c1)NC(=O)c1ccccc1 | -0.332% (inactive) | 2.1 |  | 
72 | COCC(C)NC(=O)COc1ccc(Cl)cc1Cl (stereo unspecified) | 8.5% (inactive) | 14.4 |  | 

Row | SMILES | lipid storage change, negative = inhibition | cell number change [%] | Potency | outcome
73 | CCN(CC)S(=O)(=O)c1ccc(N2CCCC2)c(NS(=O)(=O)c2ccc(OC)cc2)c1 | 1.12% (inactive) | 10.1 |  | 
74 | CN(Cc1ccccc1)c1nnc(N)s1 | 1.26% (inactive) | -2.39 |  | 
75 | CCc1ccc(NC(=O)CSc2nc(=O)n(CCCN3CCOCC3)c3c2CCCC3)cc1 |  | -8.01 | 14.6 µM (active) | 
76 | Cc1ccc(NC(=O)CCN2C(=O)c3ccccc3C2=O)c(C)c1 | -5.21% (inactive) | 5.45 |  | 
77 | CNC(=S)NNC(=O)c1ccc(=O)n(Cc2ccc(Cl)cc2Cl)c1 | 14.6% [at 9.22 µM] (inactive) | -1.09 |  | 
78 | COc1ccc(OCCCn2ccnc2)cc1 | 9.55% (inactive) | -3.82 |  | 
79 | Cc1[nH]c2ccccc2c1/C=N/NC(=O)C1CC1(c1ccccc1)c1ccccc1 (stereo unspecified) | -4.99% (inactive) | -28.5 |  | 
80 | CCCN1CCN(C(=O)c2nn(-c3ccc(OC)cc3)c(=O)c3c2c2ccccc2n3C)CC1 | -0.752% (inactive) | -5.33 |  | 
81 | CCN(CC)S(=O)(=O)c1ccc(N2CCOCC2)c(NS(=O)(=O)c2ccc(OC)cc2)c1 |  | -20.4 | 20.6 µM (active) | 
82 | COc1cc(F)c(C2=CC(=O)C[C@H](c3ccc4c(c3)OCO4)C2)cc1F |  | -8.29 |  | inactive
83 | O=C(NCCOc1ccccc1)c1cc([N+](=O)[O-])ccc1N1CCOCC1 | 1.04% (inactive) | -1.71 |  | 
84 | CC1CC(C)CN(C(=O)COC(=O)c2nn(C)c(=O)c3ccccc23)C1 (stereo unspecified) | 29.3% (inactive) | 14.1 |  | 
85 | O=C(O)c1cc2ncc(-c3[nH]ncc3[N+](=O)[O-])cn2n1 | 1.3% (inactive) | 25.8 |  | 
86 | CCN(CC)CCCN(C(=O)Cn1nnc(-c2ccc(OC)c(OC)c2)n1)C(C(=O)NC(C)(C)C)c1ccc(F)cc1 (stereo unspecified) | -9.11% (inactive) | -0.835 |  | 
87 | COc1cc(C(=O)Nc2ccccc2N2CCOCC2)ccc1OCC(=O)N1CCOCC1 | -20.4% (inactive) |  |  | 
88 | CCOC(=O)c1c(NC(=O)C2CC=CCC2C(=O)O)sc(C)c1CC (stereo unspecified) | 2.17% (inactive) | 12.8 |  | 
89 | Cc1c(OCC(=O)NCCCN2CCCC2=O)ccc2c3c(c(=O)oc12)CCCC3 |  | -7.37 | 8.2 µM (active) | 
90 | COC(=O)[C@@H](Cc1ccccc1)NC(=O)[C@H]1CCC(=O)N1C(=O)OCc1ccccc1 |  | -26.7 | 7.31 µM (active) | 
91 | CC(=O)c1cn(CC(=O)NCC2CCCO2)c2ccccc12 (stereo unspecified) | 18% (inactive) | 3.78 |  | 
92 | CCCNc1c(NS(=O)(=O)c2ccc3c(c2)CCCC3)c(=O)oc2ccccc12 |  | -4.72 |  | inactive
93 | Cc1nc(Cl)sc1C(=O)Nc1ccc(C(F)(F)F)cc1 |  | -0.73 | 1.64 µM (active) | 
94 | COc1ccc(NC(=O)CSc2nnnn2C2CCCC2)cc1 | 15% (inactive) | 9.25 |  | 
95 | Cn1c(C(=O)NCC2CCCO2)cc2c(=O)[nH]c3ccccc3c21 (stereo unspecified) | -0.25% (inactive) | 4.34 |  | 
96 | N#Cc1cccc(NC(=O)COC(=O)CCc2ccc(S(=O)(=O)N3CCOCC3)cc2)c1 | 7.64% (inactive) | 0.933 |  | 
